# In PMC7862700, “An all-to-all approach to the identification of sequence-specific readers for epigenetic DNA modifications on cytosine”:
# Experiments:
# Assay in all cases: DAPPL (digital affinity profiling via proximity ligation, sequencing); 10 mM Tris-HCl pH 7.5, 50 mM NaCl, 1 mM DTT, 4% glycerol, room temperature, 30 min; GST-TFs on glutathione beads, 16-mer random dsDNA library, 0.1% formaldehyde crosslink after washing; high values mean tight binding
# Conditions in all cases: protein: recombinant; tags: N-terminal GST; dsDNA, one strand shown
# ELK1 = biological target: T1, ELK1 (Homo sapiens, UniProt P19419 1-428)
# T1 sequence: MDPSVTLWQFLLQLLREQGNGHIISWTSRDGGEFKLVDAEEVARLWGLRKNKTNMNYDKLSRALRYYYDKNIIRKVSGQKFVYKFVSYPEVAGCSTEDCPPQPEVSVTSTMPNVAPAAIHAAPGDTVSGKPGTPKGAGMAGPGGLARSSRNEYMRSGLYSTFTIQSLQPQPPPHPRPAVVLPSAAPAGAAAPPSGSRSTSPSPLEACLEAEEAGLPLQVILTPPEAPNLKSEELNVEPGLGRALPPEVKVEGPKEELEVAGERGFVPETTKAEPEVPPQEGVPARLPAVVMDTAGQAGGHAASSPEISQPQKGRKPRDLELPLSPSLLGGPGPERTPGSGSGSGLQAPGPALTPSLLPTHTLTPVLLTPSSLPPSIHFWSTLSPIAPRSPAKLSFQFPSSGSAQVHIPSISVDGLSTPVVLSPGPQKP
# Method in brief: (§1)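 Binding signal is each hexamer's read frequency for a factor divided by its frequency in the tag-only sample. The factors were GST-fused human transcription factors from yeast, captured on glutathione beads, DNA-barcoded and pooled with that sample. Pools were incubated with 200 nmole of a random double-stranded 16-mer DNA library in Tris/NaCl/DTT/glycerol buffer at room temperature for 30 min, then washed, crosslinked with 0.1% formaldehyde, proximity-ligated with BsaI/T4 ligase (1 h, 37 °C), PCR-amplified and sequenced on an Illumina NextSeq500.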
# GABPA = biological target: T2, GABPA (Homo sapiens, UniProt Q06546 1-454)
# T2 sequence: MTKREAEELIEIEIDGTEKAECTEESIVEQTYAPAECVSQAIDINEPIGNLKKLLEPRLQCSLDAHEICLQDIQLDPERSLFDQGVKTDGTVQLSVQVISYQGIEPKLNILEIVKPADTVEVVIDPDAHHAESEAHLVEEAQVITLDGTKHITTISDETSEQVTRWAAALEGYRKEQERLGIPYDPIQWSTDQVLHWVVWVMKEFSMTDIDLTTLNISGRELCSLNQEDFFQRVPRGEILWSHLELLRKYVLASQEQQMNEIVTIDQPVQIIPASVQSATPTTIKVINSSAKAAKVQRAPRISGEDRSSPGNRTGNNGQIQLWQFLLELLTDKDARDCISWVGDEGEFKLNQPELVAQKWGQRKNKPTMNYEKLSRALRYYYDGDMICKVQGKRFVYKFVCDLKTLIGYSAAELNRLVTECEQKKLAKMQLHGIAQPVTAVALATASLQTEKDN
# Method in brief: as §1
# ERG = biological target: T3, ERG (Homo sapiens, UniProt P11308 1-479)
# T3 sequence: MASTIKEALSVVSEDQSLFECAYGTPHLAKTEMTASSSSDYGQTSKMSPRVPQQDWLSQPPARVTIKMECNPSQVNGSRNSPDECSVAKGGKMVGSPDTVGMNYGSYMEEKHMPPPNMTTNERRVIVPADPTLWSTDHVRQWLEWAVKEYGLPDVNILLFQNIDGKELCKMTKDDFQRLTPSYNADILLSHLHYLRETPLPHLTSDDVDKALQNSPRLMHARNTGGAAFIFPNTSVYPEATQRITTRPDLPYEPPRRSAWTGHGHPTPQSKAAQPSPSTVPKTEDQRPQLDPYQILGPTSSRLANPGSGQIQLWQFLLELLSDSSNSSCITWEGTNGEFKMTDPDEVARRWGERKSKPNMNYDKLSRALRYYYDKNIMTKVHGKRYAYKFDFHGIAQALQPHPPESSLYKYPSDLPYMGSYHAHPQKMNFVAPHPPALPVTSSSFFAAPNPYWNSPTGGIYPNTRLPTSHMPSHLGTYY
# Method in brief: as §1
# ELF1 = ELF1 (Homo sapiens, UniProt P32519 1-619)
# Sequence of ELF1 (P32519 whole entry): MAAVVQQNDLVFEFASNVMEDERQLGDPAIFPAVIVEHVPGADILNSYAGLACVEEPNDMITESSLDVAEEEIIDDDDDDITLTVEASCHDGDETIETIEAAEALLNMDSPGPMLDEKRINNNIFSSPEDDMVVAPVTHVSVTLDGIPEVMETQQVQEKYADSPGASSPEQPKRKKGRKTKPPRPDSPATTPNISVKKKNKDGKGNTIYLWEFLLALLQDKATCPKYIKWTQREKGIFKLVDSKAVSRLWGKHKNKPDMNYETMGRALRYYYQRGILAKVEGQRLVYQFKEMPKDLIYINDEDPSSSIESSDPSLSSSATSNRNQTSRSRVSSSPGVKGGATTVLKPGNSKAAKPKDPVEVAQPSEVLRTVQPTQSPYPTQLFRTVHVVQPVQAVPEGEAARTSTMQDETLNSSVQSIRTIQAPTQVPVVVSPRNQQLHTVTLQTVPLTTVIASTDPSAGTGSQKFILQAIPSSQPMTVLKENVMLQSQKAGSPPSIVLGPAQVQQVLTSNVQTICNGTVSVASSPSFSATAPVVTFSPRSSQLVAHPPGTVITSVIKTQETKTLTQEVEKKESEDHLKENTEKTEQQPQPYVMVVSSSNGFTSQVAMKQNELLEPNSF
# Method in brief: as §1
# EHF = biological target: T4, EHF (Homo sapiens, UniProt Q9NZC4 1-300)
# T4 sequence: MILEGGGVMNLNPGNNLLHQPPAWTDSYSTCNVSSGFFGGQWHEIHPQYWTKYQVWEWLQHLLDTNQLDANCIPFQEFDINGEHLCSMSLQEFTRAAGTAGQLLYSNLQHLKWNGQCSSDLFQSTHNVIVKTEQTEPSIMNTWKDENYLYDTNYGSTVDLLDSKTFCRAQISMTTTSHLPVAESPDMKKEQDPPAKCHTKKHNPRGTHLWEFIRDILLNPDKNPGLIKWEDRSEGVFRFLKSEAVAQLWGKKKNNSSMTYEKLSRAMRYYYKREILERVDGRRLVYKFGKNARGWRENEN
# Method in brief: as §1
# SPIB = SPIB (Homo sapiens, UniProt Q01892 1-262)
# Sequence of SPIB (Q01892 whole entry): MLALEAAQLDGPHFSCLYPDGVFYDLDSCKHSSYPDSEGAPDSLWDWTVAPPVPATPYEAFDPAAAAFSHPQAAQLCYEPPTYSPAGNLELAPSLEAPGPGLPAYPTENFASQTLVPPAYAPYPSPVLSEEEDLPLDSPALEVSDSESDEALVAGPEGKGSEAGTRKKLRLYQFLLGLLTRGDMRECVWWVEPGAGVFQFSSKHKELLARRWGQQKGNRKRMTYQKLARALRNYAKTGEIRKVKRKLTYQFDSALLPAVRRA
# Method in brief: as §1
# FEV = biological target: T5, FEV (Homo sapiens, UniProt Q99581 1-238)
# T5 sequence: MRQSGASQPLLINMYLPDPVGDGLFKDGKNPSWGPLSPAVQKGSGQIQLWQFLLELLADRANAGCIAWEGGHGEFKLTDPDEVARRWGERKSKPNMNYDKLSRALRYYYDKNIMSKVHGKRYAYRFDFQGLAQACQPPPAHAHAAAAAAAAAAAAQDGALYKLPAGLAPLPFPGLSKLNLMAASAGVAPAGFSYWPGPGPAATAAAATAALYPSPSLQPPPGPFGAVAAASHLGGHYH
# Method in brief: as §1
# ETV5 = ETV5 (Homo sapiens, UniProt P41161 1-510)
# Sequence of ETV5 (P41161 whole entry): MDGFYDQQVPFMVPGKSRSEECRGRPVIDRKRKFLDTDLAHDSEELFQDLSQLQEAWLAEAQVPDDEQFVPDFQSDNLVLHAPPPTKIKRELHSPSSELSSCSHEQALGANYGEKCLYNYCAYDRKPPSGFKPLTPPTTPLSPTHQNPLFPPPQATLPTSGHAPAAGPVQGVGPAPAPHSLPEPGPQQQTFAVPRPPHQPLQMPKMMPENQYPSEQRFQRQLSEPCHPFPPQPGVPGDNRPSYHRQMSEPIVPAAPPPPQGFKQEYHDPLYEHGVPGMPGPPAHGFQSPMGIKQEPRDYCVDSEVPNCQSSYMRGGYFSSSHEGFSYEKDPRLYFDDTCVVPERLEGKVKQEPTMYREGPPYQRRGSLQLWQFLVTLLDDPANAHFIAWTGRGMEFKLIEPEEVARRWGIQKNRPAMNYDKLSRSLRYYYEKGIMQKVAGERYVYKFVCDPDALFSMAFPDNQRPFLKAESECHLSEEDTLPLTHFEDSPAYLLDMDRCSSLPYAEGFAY
# Method in brief: as §1
# ELK4 = biological target: T6, ELK4 (Homo sapiens, UniProt P28324-2 1-405)
# T6 sequence: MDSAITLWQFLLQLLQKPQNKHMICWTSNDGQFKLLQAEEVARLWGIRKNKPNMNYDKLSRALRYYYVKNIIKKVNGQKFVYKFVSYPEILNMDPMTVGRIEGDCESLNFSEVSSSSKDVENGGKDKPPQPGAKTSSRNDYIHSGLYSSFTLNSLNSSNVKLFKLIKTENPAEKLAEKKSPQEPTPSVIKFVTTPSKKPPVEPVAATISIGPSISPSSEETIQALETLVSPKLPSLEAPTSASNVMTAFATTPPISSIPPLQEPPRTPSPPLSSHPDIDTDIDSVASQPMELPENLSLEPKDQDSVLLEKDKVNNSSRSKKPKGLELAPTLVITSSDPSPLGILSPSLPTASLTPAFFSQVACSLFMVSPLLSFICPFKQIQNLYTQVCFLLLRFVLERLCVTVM
# Method in brief: as §1
# ELF3 = biological target: T7, ELF3 (Homo sapiens, UniProt P78545 1-371)
# T7 sequence: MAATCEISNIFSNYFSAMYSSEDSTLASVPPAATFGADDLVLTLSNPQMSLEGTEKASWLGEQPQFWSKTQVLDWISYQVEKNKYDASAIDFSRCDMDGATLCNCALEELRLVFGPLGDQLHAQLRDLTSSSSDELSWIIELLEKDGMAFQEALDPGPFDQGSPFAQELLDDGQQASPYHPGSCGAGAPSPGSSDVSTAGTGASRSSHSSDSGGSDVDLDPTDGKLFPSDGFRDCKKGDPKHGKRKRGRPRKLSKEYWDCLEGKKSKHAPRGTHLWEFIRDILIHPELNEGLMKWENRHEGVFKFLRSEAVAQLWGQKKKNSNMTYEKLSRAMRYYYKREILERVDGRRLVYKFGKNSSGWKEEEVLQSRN
# Method in brief: as §1
# ETV1 = ETV1 (Homo sapiens, UniProt P50549 1-477)
# Sequence of ETV1 (P50549 whole entry): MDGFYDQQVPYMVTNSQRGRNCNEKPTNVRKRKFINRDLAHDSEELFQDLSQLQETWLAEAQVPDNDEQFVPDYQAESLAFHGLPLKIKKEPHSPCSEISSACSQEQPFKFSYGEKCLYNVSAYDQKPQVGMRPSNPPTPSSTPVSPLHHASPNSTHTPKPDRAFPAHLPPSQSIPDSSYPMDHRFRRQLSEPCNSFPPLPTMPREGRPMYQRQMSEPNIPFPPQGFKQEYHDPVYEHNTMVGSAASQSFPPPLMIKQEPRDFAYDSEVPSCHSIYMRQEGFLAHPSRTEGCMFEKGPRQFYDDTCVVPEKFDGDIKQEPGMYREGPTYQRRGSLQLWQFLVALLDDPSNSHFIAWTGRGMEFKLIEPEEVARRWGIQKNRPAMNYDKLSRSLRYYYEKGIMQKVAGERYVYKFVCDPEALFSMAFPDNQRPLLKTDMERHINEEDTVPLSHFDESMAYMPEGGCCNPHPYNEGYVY
# Method in brief: as §1
# ERF = biological target: T8, ERF (Homo sapiens, UniProt P50548 1-548)
# T8 sequence: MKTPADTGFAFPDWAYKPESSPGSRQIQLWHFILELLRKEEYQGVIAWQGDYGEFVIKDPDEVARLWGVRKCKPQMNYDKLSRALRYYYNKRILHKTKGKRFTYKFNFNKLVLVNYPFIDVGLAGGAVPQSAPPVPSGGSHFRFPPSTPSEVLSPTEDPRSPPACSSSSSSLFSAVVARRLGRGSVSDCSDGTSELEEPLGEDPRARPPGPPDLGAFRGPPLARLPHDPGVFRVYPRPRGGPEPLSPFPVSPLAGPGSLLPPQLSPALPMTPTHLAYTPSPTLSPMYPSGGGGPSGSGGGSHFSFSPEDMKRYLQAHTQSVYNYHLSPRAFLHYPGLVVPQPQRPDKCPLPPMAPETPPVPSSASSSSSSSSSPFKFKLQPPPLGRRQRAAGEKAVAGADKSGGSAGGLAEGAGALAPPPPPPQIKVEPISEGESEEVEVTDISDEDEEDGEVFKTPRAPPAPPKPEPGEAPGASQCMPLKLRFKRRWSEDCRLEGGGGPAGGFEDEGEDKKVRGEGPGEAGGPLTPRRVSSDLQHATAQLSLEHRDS
# Method in brief: as §1
# ETV3L = biological target: T9, ETV3L (Homo sapiens, UniProt Q6ZN32 1-361)
# T9 sequence: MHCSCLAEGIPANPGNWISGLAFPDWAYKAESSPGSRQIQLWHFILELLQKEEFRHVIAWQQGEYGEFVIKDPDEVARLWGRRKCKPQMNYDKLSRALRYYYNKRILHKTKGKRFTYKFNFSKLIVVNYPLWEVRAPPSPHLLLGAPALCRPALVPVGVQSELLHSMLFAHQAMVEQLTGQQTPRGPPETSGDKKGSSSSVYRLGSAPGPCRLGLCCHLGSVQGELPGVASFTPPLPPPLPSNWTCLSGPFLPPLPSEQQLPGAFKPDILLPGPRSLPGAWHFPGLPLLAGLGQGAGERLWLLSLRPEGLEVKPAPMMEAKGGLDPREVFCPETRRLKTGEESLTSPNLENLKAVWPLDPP
# Method in brief: as §1
# ETS2 = biological target: T10, ETS2 (Homo sapiens, UniProt P15036 1-469)
# T10 sequence: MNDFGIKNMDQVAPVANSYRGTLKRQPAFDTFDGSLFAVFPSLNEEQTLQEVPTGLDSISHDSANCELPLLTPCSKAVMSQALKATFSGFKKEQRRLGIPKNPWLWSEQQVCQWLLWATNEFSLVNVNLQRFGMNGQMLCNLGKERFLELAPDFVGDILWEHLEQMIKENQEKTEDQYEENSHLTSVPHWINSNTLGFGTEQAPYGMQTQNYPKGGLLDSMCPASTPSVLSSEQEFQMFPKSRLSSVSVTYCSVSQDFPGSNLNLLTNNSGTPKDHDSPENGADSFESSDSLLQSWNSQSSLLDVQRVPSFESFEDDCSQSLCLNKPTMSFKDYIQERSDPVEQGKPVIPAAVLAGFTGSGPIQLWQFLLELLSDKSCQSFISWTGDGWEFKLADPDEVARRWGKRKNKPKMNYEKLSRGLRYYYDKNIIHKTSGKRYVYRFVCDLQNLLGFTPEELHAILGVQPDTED
# Method in brief: as §1
# SPDEF = biological target: T11, SPDEF (Homo sapiens, UniProt O95238 1-335)
# T11 sequence: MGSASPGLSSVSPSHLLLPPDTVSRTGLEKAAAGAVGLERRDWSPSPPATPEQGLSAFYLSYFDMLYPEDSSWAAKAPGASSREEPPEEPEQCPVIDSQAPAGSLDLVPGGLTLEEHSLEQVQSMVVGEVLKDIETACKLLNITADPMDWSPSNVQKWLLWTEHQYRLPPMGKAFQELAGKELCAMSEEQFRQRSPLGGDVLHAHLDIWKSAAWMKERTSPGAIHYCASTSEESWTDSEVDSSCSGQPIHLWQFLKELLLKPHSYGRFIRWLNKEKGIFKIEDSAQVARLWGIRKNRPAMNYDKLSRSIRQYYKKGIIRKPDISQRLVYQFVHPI
# Method in brief: as §1
# ETV7 = biological target: T12, ETV7 (Homo sapiens, UniProt Q9Y603 1-341)
# T12 sequence: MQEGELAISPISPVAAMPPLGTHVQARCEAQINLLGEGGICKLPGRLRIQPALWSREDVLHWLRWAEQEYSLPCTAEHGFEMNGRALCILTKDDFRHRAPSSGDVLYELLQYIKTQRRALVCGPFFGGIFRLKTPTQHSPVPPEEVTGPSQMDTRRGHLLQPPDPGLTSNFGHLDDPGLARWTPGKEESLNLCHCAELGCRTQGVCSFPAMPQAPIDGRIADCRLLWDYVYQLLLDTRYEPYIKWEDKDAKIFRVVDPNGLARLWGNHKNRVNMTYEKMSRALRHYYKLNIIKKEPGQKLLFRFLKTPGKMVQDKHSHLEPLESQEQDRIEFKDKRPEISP
# Method in brief: as §1
# ETV3 = biological target: T13, ETV3 (Homo sapiens, UniProt P41162-2 1-143)
# T13 sequence: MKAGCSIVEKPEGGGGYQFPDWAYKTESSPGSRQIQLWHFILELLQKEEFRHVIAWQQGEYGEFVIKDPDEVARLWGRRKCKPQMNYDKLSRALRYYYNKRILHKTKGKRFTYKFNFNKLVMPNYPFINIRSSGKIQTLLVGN
# Method in brief: as §1
sequence,measurement,setting,value
AGCGAT,binding signal,ELK1,"1.11 fold enrichment (6-mer frequency, TF over GST control)"
same,binding signal,GABPA,"1.07 fold enrichment (6-mer frequency, TF over GST control)"
same,binding signal,ERG,"1.06 fold enrichment (6-mer frequency, TF over GST control)"
same,binding signal,ELF1,"1.09 fold enrichment (6-mer frequency, TF over GST control)"
same,binding signal,EHF,"1.07 fold enrichment (6-mer frequency, TF over GST control)"
same,binding signal,SPIB,"1.02 fold enrichment (6-mer frequency, TF over GST control)"
same,binding signal,FEV,"1.05 fold enrichment (6-mer frequency, TF over GST control)"
same,binding signal,ETV5,"1.14 fold enrichment (6-mer frequency, TF over GST control)"
same,binding signal,ELK4,"1.07 fold enrichment (6-mer frequency, TF over GST control)"
same,binding signal,ELF3,"1.2 fold enrichment (6-mer frequency, TF over GST control)"
same,binding signal,ETV1,"1.02 fold enrichment (6-mer frequency, TF over GST control)"
same,binding signal,ERF,"1.09 fold enrichment (6-mer frequency, TF over GST control)"
same,binding signal,ETV3L,"1.1 fold enrichment (6-mer frequency, TF over GST control)"
same,binding signal,ETS2,"1.09 fold enrichment (6-mer frequency, TF over GST control)"
same,binding signal,SPDEF,"1.08 fold enrichment (6-mer frequency, TF over GST control)"
same,binding signal,ETV7,"1.09 fold enrichment (6-mer frequency, TF over GST control)"
same,binding signal,ETV3,"1.02 fold enrichment (6-mer frequency, TF over GST control)"
